From PubChem BioAssay (Tox21)
Unmarked numbers belong to inactive results. Entries that show only a call come without a potency. The source made the active and inactive calls. The call rests on the fitted dose curve; in most records, active means well fitted curve in the direction sought with a large enough effect in the repeat runs; inconclusive means weak or mixed curves; inactive means flat fitted curve, though single readings scatter.

Assay: qHTS assay to test for compound auto fluorescence at 460 nm (blue) in HEK293 cell free culture (AID 720681)
Conditions: cell-free medium, autofluorescence 405/460 nm (blue); series mostly up to 91.3 µM
Description: U.S. Tox21 Program National Center for Advancing Translational Sciences [NCATS] NIH Chemical Genomics Center [NCGC] U.S. Environmental Protection Agency [EPA] National Institutes of Environmental Health Sciences [NIEHS] National Toxicology Program [NTP] U.S. Food and Drug Administration [FDA] Tox21 Assay Overview: Compound auto fluorescence often interferes with screening of the compound library against various biological targets and signaling pathways. Some of these compounds may have fluorophoric properties. Such properties may interfere with the assay outputs resulting in false positives and/or negatives. To decrease such complications and ensure the compound activities are relevant in terms of biological response, the Tox21 10K compound library was screened for auto fluorescence. From the fluorophores used as reporter signals in our screening assays, the auto fluorescence equivalencies of compounds against three fluorophores have been evaluated: Triamterene, Fluorescein and Rose Bengal sodium for blue, green and red fluorescence, respectively. The fluorescence intensities were measured using Excitation/Emission wavelengths at 405/460nm, 485/535nm and 540/590nm for blue, green and red labels, respectively. This assay includes the blue fluorescence data.
Tox21 Assay Protocol Summary: 5 uL of culture medium (DMEM containing 10% FBS) per well was dispensed into black wall/clear bottom 1536-well plates using a Multidrop Combi Dispenser (ThermoFisher Scientific, Waltham, MA). After 23 nL compound or DMSO vehicle was transferred into assay plate by a pintool work station (Kalypsys, San Diego, CA), fluorescence intensities in the assay plates were measured by an Envision (PerkinElmer, Shelton, CT) plate reader using three labels for measuring blue, green and red fluorescence at […] 460, 535 and 590nm respectively.

Row | Structure (SMILES) | Potency | fluorescence, % of fluorescent control
1 | O=C(c1ccc(O)cc1O)c1ccc(O)cc1O | inactive | –
2 | CCc1cc(Cc2cc(CC)c(N)c(CC)c2)cc(CC)c1N | inactive | –
3 | CSc1ccc2c(c1)C(N1CCN(C)CC1)Cc1ccccc1S2 (stereo not given) | inactive | –
4 | CC(C)OC(=O)c1cc2c(OCC(O)CNC(C)(C)C)cccc2[nH]1 (stereo not given) | inactive | –
5 | CCCN(CCC)c1c([N+](=O)[O-])cc(C(F)(F)F)c(N)c1[N+](=O)[O-] | inactive | –
6 | CCCCCCCCCCCCCC[P+](CCCC)(CCCC)CCCC (tested in a mixture with another compound) | inactive | –
7 | CNCc1cc(F)ccc1Oc1ccc(Cl)c(Cl)c1 | inactive | –
8 | O=C1c2c(O)ccc(Nc3ccc(CCO)cc3)c2C(=O)c2c([N+](=O)[O-])ccc(O)c21 | inactive | –
9 | CC(C)n1nc(-c2cc3cc(O)ccc3[nH]2)c2c(N)ncnc21 | inactive | –
10 | C=C(C)C(=O)OCC[N+](C)(C)C | inactive | –
11 | CCCN(CCC)C(=O)C(CCC(=O)OCCCN1CCN(CCOC(=O)Cc2c(C)n(C(=O)c3ccc(Cl)cc3)c3ccc(OC)cc23)CC1)NC(=O)c1ccccc1 (stereo not given) | inactive | –
12 | Cc1cc(O)c2ccccc2c1O | inactive | –
13 | COc1ccc(-c2ccc3cc(C(=O)O)ccc3c2)cc1C12CC3CC(CC(C3)C1)C2 | inactive | –
14 | CC1=C(C(=O)OC(C)C)C(c2cccc([N+](=O)[O-])c2)C(C(=O)OC2CN(C(c3ccccc3)c3ccccc3)C2)=C(N)N1 (stereo not given) | inactive | –
15 | NC(=NCCCCCCN=C(N)/N=C(\N)Nc1ccc(Cl)cc1)/N=C(\N)Nc1ccc(Cl)cc1 | inactive | –
16 | COc1cccc(N)c1 | inactive | –
17 | CCCC1O[C@@H]2C[C@H]3[C@@H]4CCC5=CC(=O)C=C[C@]5(C)[C@H]4[C@@H](O)C[C@]3(C)[C@]2(C(=O)CO)O1 (stereo not given in full) | inactive | –
18 | CC(C)=CCOc1ccc(/C=C/C(=O)c2ccc(OCC=C(C)C)cc2OCC(=O)O)cc1 | inactive | –
19 | CS(=O)(=O)CCNCc1ccc(-c2ccc3ncnc(Nc4ccc(OCc5cccc(F)c5)c(Cl)c4)c3c2)o1 | inactive | –
20 | Oc1cccc(-c2c3nc(c(-c4cccc(O)c4)c4ccc([nH]4)c(-c4cccc(O)c4)c4nc(c(-c5cccc(O)c5)c5ccc2[nH]5)CC4)C=C3)c1 | inactive | –

Row | Structure (SMILES) | Potency | fluorescence, % of fluorescent control
21 | CC1(C)CCC(C)(C)c2cc(C(=O)Nc3ccc(C(=O)O)cc3)ccc21 | inactive | –
22 | Cc1cc(CCN2CCN(c3nsc4ccccc34)CC2)cc2c1NC(=O)CC2(C)C | inactive | –
23 | CCCCCCCCOc1ccccc1C(=O)Nc1ccc(C(=O)OCC[N+](C)(CC)CC)cc1 | inactive | –
24 | Cc1[nH]nc2c1N=C(c1ccccc1Cl)c1cc([N+](=O)[O-])ccc1N2 | inactive | –
25 | CCCCCCCCCCCCCCCS(=O)(=O)Oc1ccccc1 | inactive | –
26 | CNc1ccc(O)cc1 | inactive | –
27 | Cc1cc(O)c(C(C)(C)C)cc1Sc1cc(C(C)(C)C)c(O)cc1C | inactive | –
28 | CN(C)C(=O)C1(N2CCCCC2)CCN(CC[C@@]2(c3ccc(Cl)c(Cl)c3)CN(C(=O)c3ccccc3)CCO2)CC1 | inactive | –
29 | C=CC(=O)OCC(CO)(COC(=O)C=C)COC(=O)C=C | inactive | –
30 | Clc1ccc2nsnc2c1NC1=NCCN1 | inactive | –
31 | NC(=O)N1C(=O)C(C(=O)c2cc(Cl)cs2)c2cc(F)c(Cl)cc21 (stereo not given) | inactive | –
32 | CN(C)c1ccc(C2(c3ccc(N(C)C)cc3)OC(=O)c3cc(N(C)C)ccc32)cc1 | inactive | –
33 | NNc1nc(-c2ccc(N)cc2)cs1 | inactive | –
34 | Fc1ccc(C(c2ccc(F)cc2)N2CCN(C/C=C/c3ccccc3)CC2)cc1 | inactive | –
35 | CC(C)(C)C(=O)OCOC(=O)[C@@H]1N2C(=O)[C@@H](NC(=O)[C@H](N)c3ccccc3)[C@H]2SC1(C)C | – | 0.0397% [at 18.6 µM]
36 | COc1cccc2c1C(=O)c1c(O)c3c(c(O)c1C2=O)C[C@@](O)(C(=O)CO)C[C@@H]3O[C@H]1C[C@H](N)[C@H](O[C@@H]2CCCCO2)[C@H](C)O1 | inactive | –
37 | Cc1[nH]cnc1C[C@H]1CCc2c(C)c3ccccc3n2C1=O | inactive | –
38 | N=C1N=C(N)c2ccccc21 | inactive | –
39 | C1CCCC1 | inactive | –
40 | CCCCCCOC(=O)c1ccc(O)cc1 | inactive | –
